Screening results from PubChem.
The list is not random: actives were taken first. Their share in the collection is about 21%.
Shiga toxin inh – inhibitors of Shiga toxin in Vero cells. Vero cells, Shiga toxin protein synthesis inhibition reporter. inhibition, % at 38.7 µM. hit rate 9.2% among 290,000; in the data active means inhibition mostly above about 28%, no sharp cut-off; inactive means mostly below about 43%; further: 0% is about no effect
Pf growth 96h – P. falciparum growth inhibition at 96 hours. P. falciparum luciferase reporter growth, 96 h. Potency, µM (titrated, usually from 28.7 µM), for inactives: at the highest dose activity change, negative = inhibition, most hits filed as inhibitors. hit rate 6.9% among 320,000; further: potency means the concentration at half of the fitted maximal effect; on the % scale 0 is the no-effect control and ±100 the full control effect
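Readout is luminescence from an integrated firefly luciferase in P. falciparum. Red cells, 2% hematocrit and 0.05% parasitemia final, were cultured with compound through two parasite generations (96 hours) at 37 C, 5% CO2.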
SARS PLpro yeast – inhibitors of SARS-CoV papain-like protease in yeast; S. cerevisiae expressing SARS-CoV PLpro, growth rescue; Potency, µM (top dose mostly 32.9 µM), without a hit: at the top dose activity, positive = growth rescue, actives largely listed as activators; hit rate 0.19% among 330,000; calls by dose curve; further: potency means the concentration at half of the fitted maximal effect; 0% is about no effect; nearly all actives have a fitted effect of over 55% in size
CHX counter – counter-screen for Shiga toxin inhibitors: cycloheximide protein synthesis inhibition | cell reporter, cycloheximide protein synthesis inhibition counterscreen | max response, % | hit rate 12% among 300,000; in the data active means max response mostly above about 13%, no sharp cut-off; inactive means mostly below about 14%; further: read at 38.3 µM for the half of the compounds with a filed dose; 0% is about no effect
Pf growth 48h – P. falciparum growth inhibition at 48 hours (one generation); P. falciparum luciferase growth in erythrocytes, 48 h; hit rate 5.9% among 310,000; Potency, µM (doses to about 28.7 µM), for inactives: at the top dose activity change, negative = inhibition, hits mostly inhibitors; further: potency means the concentration at half of the fitted maximal effect; on the % scale 0 is the no-effect control and ±100 the full control effect
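Cell-based growth assay: transgenic P. falciparum expressing firefly luciferase, cultured in red cells within RPMI 1640 containing 0.5% w/v Albumax, 24 mM bicarbonate and gentamycin. A drop in luciferase activity indicates inhibition.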
NS1 inh – blocks influenza NS1 protein function; AID 2326; hit rate 0.4% among 270,000; Potency, µM (titrated, usually from 46.1 µM), for inactives: at the highest dose activity, positive = more growth; calls by dose curve; further: potency means the concentration at half of the fitted maximal effect; actives are rising curves; nearly all actives have a fitted effect of over 50% in size
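Read-out: OD600 growth recovery of NS1-expressing budding yeast. Cells grown overnight at 30C in -URA glucose medium, washed, resuspended and diluted 1:100 in 2% galactose assay medium, pH 6.0. Same strain lacking NS1 served as positive control.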
The depositor's hits bear a star; ? = inconclusive; · = no result given; + = active, no number; ! = a repeat was not active. Unless noted, the call rests on the fitted dose curve; in most records, active means well fitted inhibition curve with a large enough effect; inconclusive means small, poorly fitted or top-dose-only effect, or another doubt; inactive means no such curve, though single readings can be large or run the other way.

SMILES | Shiga toxin inh | Pf growth 96h | SARS PLpro yeast | CHX counter | Pf growth 48h | NS1 inh
Cc1cccc(-n2cnc3cc([N+](=O)[O-])ccc32)c1 | 14.2 | 2.6% | -25.8% | 11.6* | 17.3% | -4.1%
CSc1nc(-c2ccc(N(C)C)cc2)c(C#N)c(=O)n1C | 42.2* | 1.0% | -1.4% | 24.6* | 45.0% | 4.2%
CCn1cc(C(=O)NCCCN2CC(C)CC(C)C2)c(=O)c2cc(S(=O)(=O)N(C)C3CCCCC3)ccc21 (stereo not drawn) | 2.3 | -81.6% | -1.5% | 9.0 | ? | -13.9%
O=C(OCC(=O)N1CCCC1)c1ccccc1OCc1ccccc1 | 12.9 | 13.4% | -1.0% | 20.9* | 14.5% | -39.8%
Cc1csc(CN(C)C(=O)CC2C(=O)NCCN2Cc2ccc(F)c(F)c2)n1 (stereo not drawn) | 12.5 | 13.1µM* | 0.4% | -1.0 | 7.1% | -2.2%
COC(=O)CN1C(=O)Nc2ccc(Br)cc2C1c1ccccc1Cl (stereo not drawn) | -16.9 | · | -7.1% | 1.1 | · | 16.2%
CCn1c(=O)cc(SCC(=O)Nc2ccc(C)cn2)c2ccccc21 | 11.0 | ? | 0.4% | 13.8 | 7.4% | ·
O=c1/c(=C/c2ccc(O)cc2)sc2n1CCCN=2 | 103.9* | 231.3% | ? | 21.1 | 112.1% | -7.7%
CCc1ccc(N2CC(C)Cn3c2nc2c3c(=O)[nH]c(=O)n2C)cc1 (stereo not drawn) | -6.7 | 2.94µM* | 1.1% | -4.4 | 7.38µM* | 7.0%
CCC(=O)NNc1ncnc2ccccc12 | -9.5 | 27.6% | 12.9% | 0.6 | 23.1% | 4.8%
COc1ccc(S(=O)(=O)N2CCN(C(=O)COc3ccc(C)c(C)c3)CC2)cc1OC | -5.7 | 0.8% | 0.5% | 1.4 | 10.4µM* | 0.5%
Cc1csc(NC(=O)Cc2ccc(Br)cc2)n1 | 61.0 | 180.1% | -10.3% | 31.3* | 32.9% | -3.1%
O=C(Nc1ccccc1)Nc1ccncc1 | 57.3* | ? | 0.2% | 14.7 | ? | ·
O=C(COC(=O)c1ccc(Br)o1)Nc1ccc(Br)cc1 | · | 51.7% | 1.6% | · | -14.0% | ·
CN(c1ccc(Cl)cc1)c1cc(=O)n(C)c2ccccc12 | 31.5 | -10.6% | -8.5% | -3.8 | 5.86µM* | -82.7%
O=C(C1CCC(Cn2c(=S)[nH]c3ccccc3c2=O)CC1)N1CCN(c2ccccn2)CC1 (stereo not drawn) | -4.6 | 11.7µM* | -3.6% | -6.7 | 0.0% | ·
CCCOc1ccc(C(=O)C(CN2CCCC2)c2ccccc2)cc1 (stereo not drawn) | -5.0 | ? | -36.0% | 5.8 | 10.4µM* | -54.3%
CC(=O)c1ccc2c(c1)OCCOCCOc1ccccc1OCCOCCO2 | -2.5 | 0.1% | 0.1% | -1.7 | 17.6% | -32.7%
CC(=O)N(C)c1ccc(NC(=O)CCN2C(=O)c3ccccc3C2=O)cc1 | -12.8 | 1.8% | 2.6% | 1.4 | 0.0% | 11.6%
COc1ccccc1Nc1nc(C)cs1 | 85.4*! | ? | 4.1% | 21.8*! | 11.5% | 7.1%
CCCCN(CCCC)CCNC(=O)c1cn(C)c2ccc(S(=O)(=O)N3CCCC3)cc2c1=O | 1.4 | 11.7µM* | · | -3.4 | -18.6% | 1.6%
CCOC(=O)c1cccc(-c2c(-c3ccccc3)ncc3cc(OC)c(OC)cc23)c1 | · | ? | 0.5% | · | ? | ·
CCOC(=O)C1=CC[C@@H](c2cccc(C)c2)N(S(=O)(=O)c2ccc(C)cc2)[C@H]1C(=O)OCC | · | ? | 0.6% | · | ? | ·
C=CCN1C=C2C(=O)C(C)(OC(=O)C3CCCC3)C(=O)C=C2C=C1c1ccsc1 (stereo not drawn) | -5.4 | ? | 1.5% | -3.2 | ? | 9.9%
Cc1cccc(/C(N)=N/OC(=O)c2ccco2)c1 | 71.5* | ? | -38.6% | 26.4* | · | -115.9%
SMILES | Shiga toxin inh | Pf growth 96h | SARS PLpro yeast | CHX counter | Pf growth 48h | NS1 inh
CCN1C[C@@]2(COC)CCC(OC)[C@]34C5C[C@]6(O)[C@@H](OC)C[C@](OC(C)=O)(C([C@H](OC)C23)[C@H]14)C5[C@H]6OC(=O)c1ccc(OC)cc1 (stereo partly drawn) | 23.2* | · | · | 21.3* | · | ·
CC(NC(=O)CSc1nnnn1C1CC1)c1ccccc1Br (stereo not drawn) | · | · | 6.4% | · | · | ·
C=CCNC(=S)N1CCC(Cc2ccccc2)CC1 | -10.0 | 11.7µM* | 0.3% | -1.7 | ? | -72.1%
CC1CCc2sc(C(=O)NCCCn3ccnc3)cc2C1 (stereo not drawn) | -12.3 | -3.2% | 0.7% | 1.2 | -7.4% | 9.1%
COc1cc(/C=N/NS(=O)(=O)c2ccc(C)c([N+](=O)[O-])c2)cc([N+](=O)[O-])c1O | · | ? | 0.7% | -1.3 | -31.3% | 20.3%
O=C(NC(=S)N1CCN(c2ccccn2)CC1)c1ccco1 | 36.4 | -28.0% | 0.2% | 18.4* | 22.4% | 0.7%
CCOC(=O)c1sc(N/N=C/c2cccc(C)c2)nc1C | 16.4 | 153.6% | 8.6% | 15.7 | 58.6% | 0.8%
Cc1ccc(NC(=O)/C(=C\c2cccnc2)NC(=O)c2ccccc2)cc1 | -14.4 | 47.8% | 1.5% | -4.3 | -4.8% | -6.4%
